101 molecules from PubChem BioAssay AID873 (PCMD, 2007) can be followed below.

Hit rate of the full screen: of about 210,000 compounds, about 1,300 (0.62%) were called active. This excerpt belongs to a sample that is enriched for actives. Unmarked numbers belong to inactive results.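 How the source made its calls: active means inhibition of 40% or more; inactive means the rest.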

This experiment deals with Kallikrein-5 (Homo sapiens) (UniProt Q9Y337). Nature of the experiment: human KLK5 protease inhibitors, primary screen, biochemical, 1536-well (AID 873).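 Further: 0% = enzyme controls without compound and 100% = no-enzyme blanks.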 As to conditions: recombinant hK5, fluorogenic AMC substrate cleavage; at 5 µM; stronger effect = higher value.
Chain of Kallikrein-5 (Homo sapiens) (Q9Y337 67-293 limits assumed): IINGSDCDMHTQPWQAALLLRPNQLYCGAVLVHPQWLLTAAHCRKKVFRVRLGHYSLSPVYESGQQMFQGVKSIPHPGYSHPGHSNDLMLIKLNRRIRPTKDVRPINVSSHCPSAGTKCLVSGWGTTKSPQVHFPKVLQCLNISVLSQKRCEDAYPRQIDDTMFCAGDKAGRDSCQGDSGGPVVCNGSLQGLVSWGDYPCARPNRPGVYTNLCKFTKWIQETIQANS
The term inhibition denotes the drop in the measured response relative to a control, in per cent. Consider `CC(C)=C(NC(=O)c1ccccc1)C(=O)N/N=C(\C)c1ccccc1O`, for which the inhibition was 48.4% (active).
Take `O=C(CN1CCN(C/C=C/c2ccccc2)CC1)Nc1ccc(F)cc1F`: the inhibition was 0.73%.
To `O=C(NN1C(=O)C2C3C=CC(C4CC34)C2C1=O)c1ccc(Cl)cc1` (stereo unspecified) belongs -4.1%; to `C=CCN(C(=O)Nc1ccc2oc(C)nc2c1)c1ccccc1`, -6.89%.
To `COC(=O)C1=C(C)N=C2SC(C)C(=O)N2C1/C=C/c1ccccc1` (stereo unspecified) belongs 61.9% (active); to `Cc1cc(F)ccc1NC(=O)C(C)n1c2ccccc2c2nc(=O)cc(C)n21` (stereo unspecified), 0.22%; to `Cc1ccnc(N2CCCC(C(=O)Nc3cc(F)ccc3C)C2)n1` (stereo unspecified), -31.1%.
To `CS(=O)(=O)n1nc(-c2ccco2)nc1N` belongs -7.61%; to `COc1ccc(CNCCCO)cc1OC`, 46.4% (active).
Regarding `O=C(O)CCn1cc(/C=C/C(=O)c2ccc(Cl)cc2)c(-c2cccc(Br)c2)n1`, the inhibition was 121% (active).
The figure for `Cc1ccc(OCC(=O)Nc2nnc(-c3ccco3)s2)cc1` is -1.13%; for `Clc1ccc(-c2ncc3ccccn23)c(Cl)c1` it is 2.07%; for `C=C1CCN([C@H](C(=O)NCc2cc(OC)c(OC)c(OC)c2)C(C)C)S(=O)(=O)c2ccccc21` it is 0.63%.
Turning to `CSc1nc(-c2ccco2)nn1C(=O)c1ccccc1Cl`, the inhibition was 52.2% (active).
With `Cc1ccc(Nc2c3c(nc4ccccc24)CCC3)cc1`, the inhibition was -1.22%.
Turning to `NC(=O)Cc1ccc2sc(-c3ccccc3)nc2c1`, the inhibition is 29.8%.
To `Cc1cccn2c(CNCC(C)Oc3cccnc3)c(C(=O)N3CCOCC3)nc12` (stereo unspecified) belongs -2.01%; to `CCN(CC)S(=O)(=O)c1ccc(NC(=O)CN(c2cccc(F)c2)S(C)(=O)=O)cc1`, -2.67%.
The figure for `Cc1ccnc(NC(=O)CCC(=O)N(CC(=O)NCc2ccccc2)Cc2ccco2)c1` is -56.9%; for `O=C(Nc1ccc(Br)cn1)c1ccc([N+](=O)[O-])o1` it is -4.1%; for `COc1ccc(NC(=O)C2=NNC(=O)CC2)cc1S(=O)(=O)N1CCCCC1` it is -2.9%.
The figure for `COc1ccc(OC)c(-n2c(-c3ccn[nH]3)n[nH]c2=S)c1` is -4.85%.
On to `C[C@@H](NC(=O)OC(C)(C)C)c1nnc(S(=O)(=O)Cc2ccccc2)o1`, for which the inhibition was -1.93%.
The figure for `CSc1ccc(CN(C)CC(=O)NCc2ccc(F)cc2)cc1` is -2.79%.
To `Cc1c(C(=O)N(Cc2ccccc2)Cc2cccnc2)cnn1-c1ccc(F)cc1` belongs -6%; to `CC(C)(C)n1nnnc1C(c1cccs1)N(Cc1cccnc1)CC1CCCO1` (stereo unspecified), 45% (active); to `CNC(=O)C(NC(=O)c1ccccc1)=C(C)C`, 0.73%.
Take `O=C(NNc1cc(Cl)cc(Cl)c1)c1c(F)cccc1Cl`: the inhibition was 1.1%.
In the case of `C=CCc1ccc(OCC(O)CN2CCN(Cc3ccccc3)CC2)c(OC)c1` (stereo unspecified), the inhibition is -1.55%.
`CC1C(=O)NC(=O)C1c1ccccc1` (stereo unspecified): the inhibition was 1.86%.
To `COc1cccc(NC(=O)C(C)Oc2ccccc2)c1` (stereo unspecified) belongs 15.3%; to `CC(=O)c1sc2nc(SCC(=O)N3CCCCC3)[nH]c(=O)c2c1C`, -8.76%; to `COc1cccc2c(C)c(C(=O)O)[nH]c12`, 90.6% (active).
Consider `O=C(OCN1C(=O)c2ccccc2C1=O)/C(=C\c1ccco1)NC(=O)c1ccccc1`, for which the inhibition was 41.6% (active).
The figure for `Cc1cccc(NC(=O)/C(=C\c2ccco2)NC(=O)c2ccccc2)c1` is -17.2%.
The figure for `CC1CC(C)(C)n2c(O)c(N=NC(N)=S)c3cccc1c32` (stereo unspecified) is 50.7% (active).
For `CC(C)c1nc(SCC(=O)NC(=O)NC(C)(C)C)n[nH]1`, the inhibition was -0.71%.
`C=CCNC(=S)N/N=C/c1ccc(C)s1`: the inhibition is -12.8%.
The figure for `COc1ccc(CCNC2=CC(=O)CC(C)(C)C2)cc1` is 0.99%.
As for `Cc1cccc(NC(=S)NC23CN4CN(CN(C4)C2)C3)c1`, the inhibition was 44.6% (active).
To `O=c1[nH]c2cccnc2n1-c1ccc([N+](=O)[O-])cc1` belongs 0.04%.
For the molecule `COC(=O)c1sccc1NC(=O)CC1C(=O)NCCN1C(=O)Nc1ccc(F)cc1F` (stereo unspecified), the inhibition was -1.42%.
In the case of `OC(CNCc1ccc2c(c1)OCO2)COc1ccccc1` (stereo unspecified), the inhibition is 2.06%.
Turning to `CCN1CCN(c2nc(Nc3cccc(F)c3)nc(N)c2[N+](=O)[O-])CC1`, the inhibition was 1.83%.
The figure for `Cc1c(C(=O)N/N=C/c2ccccc2)[nH]c2c([N+](=O)[O-])cccc12` is 7.11%.
The figure for `Clc1ccc(-c2cc(-c3ccccn3)on2)c(Cl)c1` is -3.93%; for `Cc1nc(SCC(=O)N2CC(=O)Nc3ccccc32)c2c(C)c(C)sc2n1` it is -0.11%.
The figure for `Cc1ncn2cc(-c3ccc(Cl)cc3Cl)[nH]c(=O)c12` is 63% (active); for `Cc1ccc(-c2csc(-c3cc(C)on3)n2)cc1` it is 44.8% (active); for `Cc1cc(=O)oc(C)c1C(=O)N1CCCCC1` it is -21.2%.
In the case of `C=CCn1c(SCCOc2ccc(OC)cc2)nnc1C(NC(=O)c1ccc(OC)cc1)C(C)C` (stereo unspecified), the inhibition was 2.79%.
Consider `O=C(NCc1cccnc1)C(=O)Nc1nc(-c2ccccc2)cs1`, for which the inhibition was -0.27%.
As to `Cc1nc(-c2ccc(Cl)cc2)sc1C1(C)CC(c2ccccc2F)=NO1` (stereo unspecified), the inhibition is 2.17%.
As for `COc1cc(C(=O)N2C(=O)c3cccc(N)c3C2=O)cc(OC)c1OC`, the inhibition was -10.2%.
Consider `Cc1cc(C)nc(Nc2n[nH]c(-c3ccccc3N)n2)n1`, for which the inhibition was -1.46%.
To `NC(=O)Cc1ccc2c(c1)[nH]c1ccccc12` belongs 49.5% (active); to `Cn1c2c(c(=O)n(C)c1=O)C1c3ccccc3OCC1C(C)(C)O2` (stereo unspecified), -2.4%.
The figure for `Cc1cc2c(cc1C)N(Cc1ccccc1)C1=NCCCN12` is -0.81%; for `Cc1ccc(Nc2nc(N)nc(CN3CCN(Cc4ccccc4)CC3)n2)cc1Cl` it is -2.25%.
For the molecule `O=c1c2c3c(sc2n(CCN2CCCC2)c(=O)n1Cc1ccccc1)CCCCC3`, the inhibition was 8.67%.
To `CCOC(=O)c1ccc(NC(=O)Cn2cnc3cc(C)c(C)cc32)cc1` belongs 3.77%; to `Cc1nc(N)[nH]c(=O)c1Oc1cccc(C(F)(F)F)c1`, -0.74%; to `O=C(CN1CCN(Cc2ccccc2)CC1)NC(c1ccccc1)c1ccccc1`, -1.99%.
The figure for `COC(=O)C1=C(C)NC(=O)NC1/C=C/c1ccccc1` (stereo unspecified) is -24.4%; for `Cc1nc(COc2cccc(Cl)c2)sc1C(=O)/C=C/N(C)C` it is 0.93%.
To `CCS(=O)(=O)NCCc1ccc(OC)c(OC)c1` belongs -7.94%; to `COc1ccccc1N1CCN(CCCCOc2ccc(F)cc2)CC1`, 40.1% (active).
`Cc1ccc(-c2csc(SCC(=O)Nc3cc(C)on3)n2)cc1`: the inhibition is -2.17%.
To `O=C(CS(=O)(=O)c1cn(Cc2ccc(Cl)cc2)c2ccccc12)N1CCOCC1` belongs 47% (active); to `C=CCOC(=O)C1=C(C)N=C2SCCC(=O)N2C1/C=C/c1ccccc1OC` (stereo unspecified), 1.43%.
For the molecule `O=C(Nc1ccccc1)N1CCN(C2c3ccccc3-c3ccccc32)CC1`, the inhibition was 1.85%.
`CCN1C(=O)/C(=c2\s/c(=C3\Sc4ccccc4N3C)c(=O)n2C)N(C)C1=S`: the inhibition is 2.3%.
The figure for `O=C(CNCCC1=CCCCC1)Nc1ccccc1N1CCCCCC1` is -0.35%; for `C=CCN(C(=O)Nc1ccc2c(c1)nc(C)n2C)c1ccccc1` it is 41% (active); for `Cc1ccc(C(O)P(=O)(OC(C)C)c2ccc(N(C)C)cc2)cc1` (stereo unspecified) it is -0.37%.
The figure for `O=C(Nc1ncccn1)c1cccs1` is -0.12%; for `O=C(NCCOc1ccccc1)c1ccccc1` it is -2.43%; for `CCSc1nc(C)nc2c1oc1ccccc12` it is 2.97%.
As to `COc1ccc2oc(C)c(NC(C)=O)c2c1`, the inhibition was -13.5%.
To `COC(=O)c1nc(NC(=O)c2ccccc2)n[nH]1` belongs 45% (active).
To `O=C(O)c1ccc(/C=N/NC(=S)NCc2ccccc2)cc1` belongs -1.6%.
Consider `O=S(=O)(c1ccc(NC(=S)NN=C(C2CC2)C2CC2)cc1)N1CCOCC1`, for which the inhibition was -9.15%.
In the case of `Cc1nc2nc(SCC(=O)c3ccccc3)[nH]c2cc1Br`, the inhibition was 1.2%.
With `N#C/C(=C/c1ccc(-c2ccccc2[N+](=O)[O-])o1)C(=O)NCCN1CCCCC1`, the inhibition is 1.64%.
The figure for `CC(=O)c1cccc(NC(=O)c2ccncc2)c1` is 2.01%; for `COc1ccc(OC)c(NC(=O)N[C@H](Cc2ccccc2)C(=O)NN)c1` it is -9.7%.
With `CCc1ccccc1NC(=O)c1cccs1`, the inhibition is -5.15%.
`Cc1ccccc1NC(=O)C(C)c1ccc(-c2ccccc2)c(F)c1` (stereo unspecified): the inhibition is 1.97%.
To `COc1ccc(-c2nn(C)c(=O)c3ccccc23)cc1CNC(=O)C1CCCCC1` belongs 1.08%; to `COc1cccc(NC(=O)c2ccc(S(=O)(=O)N(C)C)cc2)c1`, 58.8% (active); to `COc1ccc(C(=O)c2oc3ccc(Br)cc3c2NC(C)=O)cc1`, -25.1%.
For the molecule `Cc1onc(NC(=O)c2ccc([N+](=O)[O-])o2)c1Br`, the inhibition is 47.1% (active).
In the case of `Cc1ccc(OCC(O)CN2CCN(CC(O)COc3ccc(C)cc3Cl)CC2)c(Cl)c1` (stereo unspecified), the inhibition is 45.3% (active).
To `CC(C)Cc1oc(C(=O)O)cc1CN` belongs -20.2%.
`Cc1[nH]n(C)c(=O)c1C(=O)c1c(-c2c(Cl)cccc2Cl)noc1C`: the inhibition is 5.65%.
The figure for `Cc1cccc(C)c1OCC(O)CN1CCCCC1` (stereo unspecified) is -7.75%; for `C/C(Cc1ccccc1)=N\NC(=O)CNC(=O)c1ccccc1Cl` it is 47.7% (active); for `O=S(=O)(NCc1ccco1)c1cnc(Cl)c(Cl)c1` it is 18.9%.
As for `CCC(=O)/C=C1\Sc2ccccc2N1CC`, the inhibition is -8.47%.
In the case of `CC(C)CCN1NC2(CCC(C)CC2)NC1=S` (stereo unspecified), the inhibition is 0.13%.
To `COc1ccc(/C=C/c2nnc(NC(=O)C(C)C)s2)cc1` belongs 0.65%.
